The panel holds about 83,000 compounds, 20% with a hit somewhere; the sample as a whole holds those more often.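 A percent growth of 40 corresponds to 60% growth inhibition; 0 means no net growth; -100 means all cells died. Active threshold: below 10.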 Activity calls are given as the source filed them.

The assay deals with MALME-3M melanoma. In words: NCI-60 one-dose screen, 48 h (100 = growth as untreated, 0 = no growth, -100 = all killed). The settings on record: 10 µM unless noted.
As for `CCSc1nc(NC)c2cc(-c3ccc(C(F)(F)F)cc3)ccc2n1`, the growth was 96.9% (inactive).
For `Cc1nc(-c2ccccc2)cc2c(O)c(C(=O)NN)[nH]c(=O)c12`, the growth was 229% (inactive).
In the case of `Cc1ccc(S(=O)(=O)N2CCCC2CO)cc1` (stereo unspecified) it was 83.8% (inactive); in that of `CCOC(=O)c1cc(-c2ccc([N+](=O)[O-])cc2)n(-c2ccc(C(=O)O)c(O)c2)c1C`, 80.6% (inactive).
`COc1cc(CNS(=O)(=O)c2ccc(C)cc2)ccc1OCc1cn(-c2ccc(Br)cc2)nn1`: the growth is 104% (inactive).
Turning to `O=C(/C=C/c1ccccc1)c1cccc(OCCCOc2cccc(C(=O)/C=C/c3ccccc3)c2)c1`, the growth is 107% (inactive).
`C=CCc1c(O)c(C(=O)/C=C/c2ccc(Cl)cc2)c(OC)c2ccoc12`: the growth is 34.6% (inactive).
With `COc1ccc(-c2nc3c(c(-c4ccccc4)nn3-c3ccccc3)c(-c3ccc(N4CCOCC4)cc3)c2C#N)cc1`, the growth is 103% (inactive).
For `O=C1/C(=C/c2ccc(Cl)cc2)COc2ccc(O)c(O)c21`, the growth was 7.38% (active).
`CN(C)c1ccc(Nc2cc(-c3cccc(OC(F)(F)F)c3)nc3ccc(N4CCCC4)cc23)cc1`: the growth was -90.4% (active).
As to `O=C(c1ccc(-c2nc(CSc3nc4ccccc4s3)no2)cc1)N1CCSCC1`, the growth is 66.3% (inactive).
In the case of `N=C(N)c1ccc(-c2ccc(-c3ccc(Cl)cc3)s2)nc1` it was 87.3% (inactive); in that of `COC(=O)c1c2c(c(C)[n+]([O-])c1C)C(=O)C=C(NCc1ccc(OC)cc1)C2=O`, -97.4% (active).
In the case of `O=C1/C(=C/c2ccc(Cl)cc2)COc2ccc(O)cc21`, the growth is 94.9% (inactive).
In the case of `Cc1cccc2c1NC(=O)C2(c1ccc(O)cc1)c1ccc(O)cc1` it was 93.1% (inactive); in that of `CN1CCN(Cc2ccc3c(NNC(=O)c4ccccc4)nc4cc(F)ccc4n23)CC1`, 23.5% (inactive).
As to `COc1ccc2[nH]cc(-c3nc(-c4cn(C)c5c(Cl)nccc45)cs3)c2c1`, the growth was 72.1% (inactive).
As for `O=C(CCc1nnc(Cn2cnc3nc[nH]c3c2=O)o1)c1nc2ncccc2[nH]1`, the figure is 97.5% (inactive); as for `CC1=Nc2cnc(Nc3ccc(OCCN4CCCCC4)cc3)nc2Nc2ccccc21`, 58.4% (inactive); as for `Cc1nc2ncnc(Cl)c2[nH]1`, 106% (inactive).
As for `CC(C)(C)[Si](C)(C)O[C@H]1C(=O)C=CN2CC=C[C@@H]12`, the figure is 106% [100 µM] (inactive); as for `c1cnc2[nH]cc(-c3csc(-c4cn(CCCN5CCOCC5)c5ccccc45)n3)c2c1`, 61.1% (inactive).
As for `Cc1ccccc1Cn1cnc2ccc(-c3cc(NC(=O)c4ccc(NC5CCN(C)CC5)cc4)n[nH]3)cc21`, the figure is 31.6% (inactive); as for `COC(C(=O)[C@@H](O)[C@@H](C)O)[C@@H]1Cc2cc3cc(O[C@H]4C[C@@H](O[C@H]5C[C@@H](O)[C@H](O)C(C)O5)[C@H](O)C(C)O4)cc(O)c3c(O)c2C(=O)[C@H]1O[C@H]1C[C@@H](O[C@H]2C[C@@H](O[C@H]3C[C@@H](OC)[C@H](O)C(C)O3)[C@@H](O)C(C)O2)[C@H](O)C(C)O1` (stereo partly specified), 25.8% (inactive).
For the molecule `Cc1cc(Cl)ccc1Nc1nc(C(F)(F)F)ccc1C(=O)N/N=C/c1ccc([N+](=O)[O-])cc1`, the growth is -13.5% (active).
In the case of `COc1cc(N2C(=O)[C@H](O)C2c2ccc(SC)cc2)cc(OC)c1OC` (stereo partly specified) it was 71.7% (inactive).
In the case of `Fc1cc2c(cc1Cl)N(c1ncnc3ccc(-c4cnc5[nH]ncc5c4)cc13)CC2`, the growth was 77.3% (inactive).
`COc1ccccc1NC(=O)Cn1cc(CN2CCN(c3ccnc4cc(Cl)ccc34)CC2)nn1`: the growth was 106% (inactive).
As for `COc1cc(CNC(=O)CCCC/C=C/C(C)C)ccc1OCc1nnc(Nc2ccc([N+](=O)[O-])cc2)o1`, the figure is 69.6% (inactive); as for `O=C(NCCCN1CCOCC1)c1cccc(N2C(=O)/C(=C/c3ccc(F)cc3)SC2=S)c1`, 90.4% (inactive); as for `O=C(CSc1nnc2n1S(=O)(=O)c1ccccc1N2c1ccccc1)Nc1nc2ccc(F)cc2s1`, 87.4% (inactive).
For the molecule `N#Cc1nc(-c2ccccc2)oc1S(=O)(=O)N1CCOCC1`, the growth was 39.6% (inactive).
As for `CC(C)c1ccc(COCc2cc(CN3CCCC3)c(O)c3ncccc23)cc1`, the figure is 8.44% (active); as for `Cc1cc(N)c2cc(NC(=O)/C=C\c3ccccc3Cl)ccc2n1`, -76.2% (active).
Take `COc1ccc(Cc2cc(-c3ccccc3)nn(Cc3ccccc3)c2=O)cc1OC`: the growth is 23.4% (inactive).
In the case of `O=C1/C(=C/c2ccc(F)cc2)COc2ccc(O)cc21` it was 85.6% (inactive).
